According to the supplement of paper PMC13380429:

Tested on: Vero E6 infected with SARS-CoV-2
Test: inhibition of SARS-CoV-2 cytopathic effect; higher = more antiviral protection, active = above 15
Details: 48 h

Measured: inhibition of SARS-CoV-2 cytopathic effect

O=C(O)CCc1ccc(NCc2cccc(Oc3ccccc3)c2)cc1
inactive: 1 nM 1.33% | 8.33 nM -1.1% | 100 nM -1.51% | 833.33 nM -0.16% | 10000 nM -0.27%

COc1ccccc1N1CCN(CCN2C(=O)c3ccccc3C(C)(C)C2=O)CC1
inactive: 1 nM 0.16% | 8.33 nM -2.9% | 100 nM 2.69% | 833.33 nM -0.3% | 10000 nM 0.21%

Cc1[nH]c(/C=C2\C(=O)Nc3ccc(F)cc32)c(C)c1C(=O)NCCN1CCCC1 [toceranib]
inactive: 1 nM -2.12% | 8.33 nM -2.33% | 100 nM -1.03% | 833.33 nM -1.29% | 10000 nM -7.87%

O=C(N[C@H]1CCN(C(=O)c2cc(C(F)(F)F)cc(C(F)(F)F)c2)[C@H](Cc2ccc(Cl)cc2)C1)c1ccnc2ccccc12
inactive: 1 nM -1.66% | 8.33 nM -1.32% | 100 nM 1.01% | 833.33 nM 2.87% | 10000 nM 0.89%

O=C(O)c1cc2cccc([N+](=O)[O-])c2[nH]1
inactive: 1 nM -1.29% | 8.33 nM 0.14% | 100 nM -0.8% | 833.33 nM 0.27% | 10000 nM 1.27%

O=C(O)[C@H](CC(=O)N1C[C@H]2CCCC[C@H]2C1)Cc1ccccc1 [mitiglinide]
inactive: 1 nM -0.3% | 8.33 nM -1.42% | 100 nM -1.04% | 833.33 nM -1.17% | 10000 nM 1.67%

N#Cc1ccccc1-c1cc(-c2ccccn2)cn(-c2ccccc2)c1=O [Perampanel]
inactive: 1 nM 2.02% | 8.33 nM 0.93% | 100 nM 4.1% | 833.33 nM -0.14% | 10000 nM -5.2%
